# Assay results reported in PubChem BioAssay AID504467 (National Center for Advancing Translational Sciences (NCATS), 2011).
# Screen size: about 330,000 compounds; about 7,700 (2.3%) were called active. A call without a number means that no potency is given here. About 26% were inconclusive and are not listed. This is one part of a sample in which actives are shown more often than they occur. The call rests on the fitted dose curve; in most records, active means well fitted inhibition curve with a large enough effect; inconclusive means small, poorly fitted or top-dose-only effect, or effect the other way; inactive means flat fitted curve, though single readings scatter.
# Test: qHTS screen for small molecules that inhibit ELG1-dependent DNA repair in human embryonic kidney (HEK293T) cells expressing luciferase-tagged ELG1; further: nearly all actives have a fitted effect of over 55% in size
# Conditions: HEK293T ELG1-luciferase reporter, luminescence, 16 h, DNA damage induced by 5-fluorouridine; series mostly up to 46.1 µM
# Procedure, shortened: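 DMSO vehicle served as the neutral condition. Each well held 2,000 cells given 5-fluorouridine plus compound; after 16 hr at 37 °C/5% CO2, ONE-Glo was added and luciferase measured 30 min later.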
# Potency means the concentration at half of the fitted maximal effect.
row,SMILES,Potency
1,Cc1cccn2c(=O)c(/C=C3\SC(=S)N(CC(C)C)C3=O)c(NCCCOC(C)C)nc12,inactive
2,CC(=O)Nc1ccc(NS(=O)(=O)c2ccc3c(c2)NC(=O)CC(=O)N3)cc1,inactive
3,CCOc1ccc(NC(=O)CN(C)C(=O)c2cccc(S(=O)(=O)N3CCCC3)c2)cc1OCC,inactive
4,COc1ccc(C)cc1Nc1nc(-c2c(C)[nH]c3ccccc23)cs1,inactive
5,COc1ccccc1S(=O)(=O)NCc1ccc(C(=O)N(C)Cc2ccc(F)cc2)cc1,inactive
6,COc1ccc(NS(=O)(=O)c2cc(NC(=O)C3CCCCC3)ccc2N2CCOCC2)cc1,20.6 µM (active)
7,COc1ccc(CC(=O)N[C@@H]2c3cc(OC)c(OC)cc3C[C@H]2OCc2ccccc2)cc1,inactive
8,COc1ccc(-c2cc(C(=O)NCCCN3CCCC3=O)c3ccccc3n2)cc1OC,20.6 µM (active)
9,Cc1ccccc1CN1CCC(C(=O)Nc2ccc(Oc3cccnc3)cc2)CC1,inactive
10,COc1ccc(S(=O)(=O)Nc2ccc(S(=O)(=O)N3CCCCC3)cc2)cc1OC,inactive
11,CC(=O)Nc1ccc(S(=O)(=O)NCC(=O)OCC(=O)c2ccc[nH]2)cc1,inactive
12,CCCc1nc(SCC(=O)Nc2ccccc2OC)c2c(=O)n(C)c(=O)n(C)c2n1,23.1 µM (active)
13,O=C(CNC(=O)c1ccccc1Br)NCCSc1ccc(Br)cc1,inactive
14,Cc1cccc(OCC(=O)Nc2ccc(NC(=O)c3ccco3)c(C)c2)c1,inactive
15,CC(/C=C/c1ccco1)=N/NC(=O)C1COc2ccccc2O1 (configuration not stated),inactive
16,COc1ccc(S(=O)(=O)N2CCN(C)CC2)c(C)c1,inactive
17,CCOC(=O)C1=C(C)N(C[C@@H]2CC[C@@H](Cc3ccc(-c4ccccc4)cc3)O2)C(=O)NC1c1ccc([N+](=O)[O-])cc1 (some centres not stated),inactive
18,CCCc1cc(=S)n2c([nH]c3ccccc32)c1C#N,16.4 µM (active)
19,CCOC(=O)N1CCN(C(=O)c2cc3c(-c4ccc(Cl)cc4)nn(C)c3s2)CC1,inactive
20,CCc1ccc(OCC2c3cc(OC)c(OC)cc3CCN2C(C)=O)cc1 (configuration not stated),6.51 µM (active)
21,CCN(CC(=O)Nc1cc(Cl)ccc1C)C(=O)Cn1c(=O)cnc2ccccc21,inactive
22,O=C(CN1CCN(c2ccccc2O)CC1)NC(=O)NCc1ccccc1,inactive
23,CC[C@@H]1CCCCc2ccccc2[C@@H](C(=O)C[C@H](O)CC(C)=O)OC1=O,inactive

row,SMILES,Potency
1,CCN(CC)S(=O)(=O)c1ccc(N(C)Cc2ccc(C(F)(F)F)cc2)nc1,inactive
2,C/C(N)=C(/C#N)C(=O)COC(=O)c1cc(-c2cccc(Br)c2)nc2ccccc12,11.6 µM (active)
3,CCCCn1nc(C(=O)Nc2cccc(C(=O)NC3CC3)c2)c2ccccc2c1=O,13 µM (active)
4,Cc1cccc(-c2nc(Nc3ccc(O)cc3)c3ccccc3n2)c1,20.6 µM (active)
5,COc1ccc(CC(=O)Nc2cc(S(=O)(=O)N3CCCCC3)ccc2N2CCN(C)CC2)cc1,inactive
6,Cc1ccc(CC(=O)N(C)CC(=O)N(CC(C)C)c2c(N)n(CC(C)C)c(=O)[nH]c2=O)cc1C,inactive
7,O=Cc1c(Nc2ccccc2Cl)nc2ccccn2c1=O,inactive
8,CN1C2CCC1CC(NC(=O)c1ccc([N+](=O)[O-])cc1)C2 (configuration not stated),inactive
9,COc1ccc2cc(S(=O)(=O)Nc3ccccn3)ccc2c1,inactive
10,COc1ccc(OCCNC(=O)c2cc(C3CC3)nc3c2cnn3C(C)C)cc1,inactive
11,Cn1c(SCC(=O)N2CCCc3ccccc32)nc2ccccc2c1=O,16.4 µM (active)
12,Cc1cc(NC(=O)C(C)SCC(=O)Nc2ccccc2N2CCCCC2)no1 (configuration not stated),inactive
13,COc1cccc(N(CC(=O)NC2CCCC2)C(=O)Cn2nnc(-c3ccc(C)o3)n2)c1,inactive
14,COc1ccc(N2CCN(C(=O)Cn3cnc4sc(C)c(S(=O)(=O)N5CCOCC5)c4c3=O)CC2)cc1,inactive
15,O=C(NCc1ccc(Cl)cc1)C1CCN(S(=O)(=O)c2cccs2)CC1,inactive
16,COc1ccccc1NC(=O)COC(=O)CNC(=O)C1CCCCC1,inactive
17,Nc1nc(NCc2ccccc2)n(-c2ccccc2)n1,inactive
18,O=C(OCc1cc(=O)n2ccsc2n1)C1(c2ccc(Cl)cc2)CC1,inactive
19,CCOc1ccc(S(=O)(=O)Nc2ccc(S(=O)(=O)Nc3cc(OC)ccc3OC)cc2)cc1,inactive
20,Cc1ccc(C)c(S(=O)(=O)n2cnc3ccccc32)c1,inactive
21,CC(=O)Nc1ccc(C(=O)Nc2cccc(S(=O)(=O)NC3=NCCC3)c2)cc1,inactive
22,COc1ccccc1NC(=O)Nc1nc(CC(=O)Nc2ccccc2F)cs1,inactive
23,CCc1ccnc(NC(=O)Nc2ccc(OCc3ccccc3)cc2)c1,inactive

row,SMILES,Potency
1,COc1ccc(C(=O)C2CCCN(S(=O)(=O)c3cccc(C)c3)C2)c(C)c1 (configuration not stated),inactive
2,Cc1ccc(C2C3=C(Nc4[nH]n(-c5ccccc5)c(=O)c42)c2ccccc2C3=O)cc1 (configuration not stated),inactive
3,COc1ccc(NS(=O)(=O)c2ccc(C)c(C(=O)NCC(c3cccs3)N3CCOCC3)c2)cc1 (configuration not stated),inactive
4,CC(C)(C)CC(C)(C)NCC(O)COCCOc1ccc(Br)cc1 (configuration not stated),23.1 µM (active)
5,CCN(CC)c1ccc(NC(=O)CN2CCN(c3ccccn3)CC2)cc1,inactive
6,CCOc1ccccc1Nc1nnc(SCC(=O)NCC2CCCO2)s1 (configuration not stated),inactive
7,CC(=O)N1c2ccc(S(=O)(=O)N3CCC(C(=O)N4CCN(c5ccccc5)CC4)CC3)cc2CC1C (configuration not stated),inactive
8,CC(C)C(NC(=O)c1c(F)cccc1F)C(=O)NNC(=O)c1ccccc1 (configuration not stated),inactive
9,c1ccc2c(c1)OCC(CNc1ncnc3nc[nH]c13)O2 (configuration not stated),inactive
10,Cc1ccc(S(=O)(=O)N2CCCC(C(=O)N3CCN(C)CC3)C2)cc1 (configuration not stated),inactive
11,O=C(Nc1nnc(COc2ccccc2)s1)Nc1ccccc1F,inactive
12,CCOc1ccc(NC(=O)COc2ccc(S(=O)(=O)N3CCCC3)cc2)cc1,inactive
13,COc1ccc(NC(C)=O)cc1NC(=O)CN1CCN(C2c3ccccc3-c3ccccc32)CC1,0.92 µM (active)
14,Cn1cc(/C=C/c2nc3ccccc3c(=O)n2-c2cccc([N+](=O)[O-])c2)c2ccccc21,inactive
15,O=C(COC(=O)c1cc[n+]([O-])cc1)Nc1ccc(Cl)c(C(F)(F)F)c1,inactive
16,O=C1C(=O)N(CCN2CCOCC2)C(c2cccc(Cl)c2)/C1=C(/O)c1ccc2c(c1)OCO2 (configuration not stated),inactive
17,O=C(Nc1cccc2ccccc12)N1CCN(Cc2ccc3c(c2)OCO3)CC1,inactive
18,COc1cc(NC(=O)COC(=O)c2cc(S(=O)(=O)N3CCOCC3)ccc2F)cc(OC)c1,inactive
19,CCCCN(C(=O)C1CCC1)c1c(N)n(Cc2ccccc2)c(=O)[nH]c1=O,inactive
20,O=C(COC(=O)c1ccc(O)cc1O)c1ccc2c(c1)OCCO2,inactive
21,CCOc1cccc(/C=N/NC(=S)NCCN2CCOCC2)c1O,13 µM (active)
22,COc1ccccc1Oc1ccc(S(=O)(=O)Nc2cccnc2)cc1,inactive
23,Cc1cc(C(=O)OCC(=O)N2c3ccccc3NC(=O)C2(C)C)c(C)n1-c1ccccc1,29.1 µM (active)

row,SMILES,Potency
1,Cc1nc2ccccc2c(-c2ccccc2)c1C(=O)c1ccccc1,inactive
2,CCN1CCN(c2ccc(S(=O)(=O)N3CCCCC3)cc2NC(=O)c2cccc(NC(C)=O)c2)CC1,inactive
3,COC(=O)C(C)Sc1ccc2nnc(-c3cccc(F)c3)n2n1 (configuration not stated),inactive
4,CC(=O)NC(Cc1c[nH]c2ccccc12)C(=O)O (configuration not stated),inactive
5,CC(=O)Nc1cccc(OCC(=O)/C=C2\N(C)c3ccccc3C2(C)C)c1,18.3 µM (active)
6,Cc1cc(C)cc(OCC(=O)Nc2ccc(N3CCOCC3)cc2N2CCOCC2)c1,16.4 µM (active)
7,COc1ccc(-c2nc(N)ncc2-c2ccc(Cl)cc2)c(O)c1,inactive
8,COc1ccc(NC(=O)C2CCC(CNc3c(N4CCCCC4)c(=O)c3=O)CC2)c(OC)c1 (configuration not stated),7.3 µM (active)
9,CC(=O)NCCc1ccc(S(=O)(=O)Nc2ccc(C)c(S(=O)(=O)N3CCOCC3)c2)cc1,inactive
10,O=C(CNC(=O)c1cccs1)N/N=C/c1cccc(Br)c1,inactive
11,COc1ccc(CNC(=O)/C(C#N)=C/c2cccc(OC)c2OC)cc1,inactive
12,CCOc1ccc(CCNC(=O)COC(=O)c2ccc(F)c(S(=O)(=O)N3CCOCC3)c2)cc1OCC,inactive
13,CC(=O)NCCC(=O)Nc1cc(S(=O)(=O)N2CCCCC2)ccc1Oc1cccc(C)c1,inactive
14,CCNC(=S)N1CCN(c2ncccn2)CC1,inactive
15,Cc1nnc(N/N=C/c2ccccn2)[nH]c1=O,0.92 µM (active)
16,O=c1oc2ccc(C#CC3(O)CCCCC3)cc2cc1-n1cc(-c2ccsc2)nn1,inactive
17,OC(COc1ccc(Br)cc1)CN1CCCC1 (configuration not stated),inactive
18,COc1cc(/C=C/C(=O)OCC(=O)c2ccccc2)cc(OC)c1OC,inactive
19,COc1ccc(-n2c(C)cc(C(=O)CSc3nnc(-c4cccs4)o3)c2C)cc1,6.51 µM (active)
20,CN(CC(=O)Nc1ccc(OC(F)(F)F)cc1)C(=O)C1CCC1,inactive
21,CCS(=O)(=O)c1ccc2oc(SCC(=O)N3c4ccccc4CC3C)nc2c1 (configuration not stated),23.1 µM (active)
22,COc1ccc(N(C(=O)c2snc(C(N)=O)c2N)C(C(=O)NC2CCCC2)c2ccc(C)o2)c(OC)c1 (configuration not stated),inactive
23,O=C(c1cc(=O)c2ccccc2o1)N1CCN(c2ccccc2)CC1,inactive
